In PubChem BioAssay (NCATS):
Records with an inconclusive call do not appear. The source made the active and inactive calls. Unless noted, calls follow the shape of the dose curve; as a rule, active = well fitted curve in the direction sought with a large enough effect; inconclusive = small, poorly fitted or top-dose-only effect, or another doubt; inactive = no such curve, though single readings can be large; an effect the other way counts as inactive or inconclusive.

Columns and labels:
[1] = biological target: Lysosomal acid glucosylceramidase (Homo sapiens) (UniProt P04062); assay: Glucocerebrosidase-p2 (AID 348; in the data active = potency below about 10 µM; also: potency is read from the fitted curve at half-maximal effect); conditions: purified GBA, blue fluorogenic substrate, 40 min
Chain of Lysosomal acid glucosylceramidase (Homo sapiens) (P04062 whole entry, looked up): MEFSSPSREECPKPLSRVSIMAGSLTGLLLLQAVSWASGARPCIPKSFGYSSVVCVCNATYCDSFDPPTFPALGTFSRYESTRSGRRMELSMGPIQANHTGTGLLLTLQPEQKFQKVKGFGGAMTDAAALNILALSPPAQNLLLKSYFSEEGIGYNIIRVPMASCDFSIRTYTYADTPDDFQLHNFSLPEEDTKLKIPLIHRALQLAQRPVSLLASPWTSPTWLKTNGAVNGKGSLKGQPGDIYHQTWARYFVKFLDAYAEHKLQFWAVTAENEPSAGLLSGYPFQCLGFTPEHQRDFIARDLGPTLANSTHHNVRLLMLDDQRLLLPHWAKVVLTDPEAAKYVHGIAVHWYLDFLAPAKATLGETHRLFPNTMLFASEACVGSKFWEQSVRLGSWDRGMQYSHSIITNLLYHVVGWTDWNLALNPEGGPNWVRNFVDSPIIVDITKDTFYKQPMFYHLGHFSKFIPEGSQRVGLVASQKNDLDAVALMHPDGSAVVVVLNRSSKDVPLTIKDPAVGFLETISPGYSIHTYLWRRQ
How it was run: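 Normal human glucocerebrosidase (0.2 nM) with blue fluorogenic substrate (80 uM final) in citrate/phosphate pH 5.9 with 10mM sodium taurocholate, 0.01% tween-20; 40 min RT, NaOH/glycine stop; fluorescence Ex 365/Em 440; AC50 from a titration from 0.6 nM upwards.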

[2] = AP1 Signaling Pathway (AID 357; active = well fitted curve in either direction with a large enough effect, not every such curve was filed as active;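 also: ME-180 reporter cells stimulated with EGF at its EC50 level; % is scaled to controls: 0 for no effect and ±100 for the full control effect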); conditions: ME-180 AP-1-bla reporter, EGF-induced, beta-lactamase ratio, 5 h; at 7.69 µM (top of the series) unless noted
How it was run: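 Read-out was the 460nm/530nm emission ratio (excitation 405nm) after CCF4 loading for 2.5 hours at room temperature. Cells carried an AP-1-driven beta-lactamase reporter, were stimulated with EC50 EGF plus compound for 5 hours, and AC50 values came from titrations.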

[3] = biological target: Cytochrome P450 1A2 (Homo sapiens) (UniProt P05177); assay: p450-cyp1a2 (AID 410; calls by dose curve; also: potency is read from the fitted curve at half-maximal effect;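 as to activity change, negative = inhibition: -100% = full effect of reference inhibitor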); conditions: recombinant CYP1A2, luciferin-ME demethylation, luminescence; series mostly up to 57 µM
Chain of Cytochrome P450 1A2 (Homo sapiens) (P05177 whole entry, looked up): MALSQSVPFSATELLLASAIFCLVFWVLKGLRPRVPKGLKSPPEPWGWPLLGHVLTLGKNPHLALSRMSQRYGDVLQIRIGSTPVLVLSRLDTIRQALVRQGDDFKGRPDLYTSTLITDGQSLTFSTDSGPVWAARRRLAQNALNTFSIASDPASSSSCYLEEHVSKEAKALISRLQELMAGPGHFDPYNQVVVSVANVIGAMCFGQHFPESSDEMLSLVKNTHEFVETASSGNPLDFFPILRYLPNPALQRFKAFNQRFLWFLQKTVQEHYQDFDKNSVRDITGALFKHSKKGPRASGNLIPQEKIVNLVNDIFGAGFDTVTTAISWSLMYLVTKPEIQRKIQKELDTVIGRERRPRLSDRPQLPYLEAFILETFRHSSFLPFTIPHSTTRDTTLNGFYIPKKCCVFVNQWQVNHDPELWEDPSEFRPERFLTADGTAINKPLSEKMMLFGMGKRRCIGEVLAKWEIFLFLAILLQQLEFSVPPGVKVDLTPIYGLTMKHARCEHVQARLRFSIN
How it was run: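 Luminescent demethylation readout: Luciferin-ME (100uM, equal to Km) turned over by 20nM CYP1A2 for 60 min at room temperature after NADPH regeneration addition, following 10 min compound preincubation. Normalization used 57 uM furafylline as full inhibition.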

[4] = Stat Signaling Pathway (AID 446; active = well fitted curve in either direction with a large enough effect, not every such curve was filed as active;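 also: ME-180 cervical cancer cells given 40 pM IL-6 alongside compound; SIE-controlled beta-lactamase reporter measured as 460/530 nm FRET emission ratio; % is scaled to controls: 0 for no effect and ±100 for the full control effect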); conditions: ME-180 SIE beta-lactamase reporter, IL-6 stimulated, 5 h; at 7.69 µM (top of the series) unless noted
How it was run: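 Emission at 460 and 530 nm (excitation 405 nm) reports SIE-controlled beta-lactamase in ME-180 cells. Cells received compound with 40 pM IL-6 for 5 hrs at 37 C; data scaled between 300 pM IL-6 and 125 nM JAK-inhibitor controls.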

[5] = biological target: Glucocorticoid receptor (Homo sapiens) (UniProt P04150); assay: GR-EFC Redistribution (AID 451; calls by dose curve; also: potency is read from the fitted curve at half-maximal effect); conditions: CHO-K1 GR-EFC translocation, beta-gal luminescence, 2 h
Chain of Glucocorticoid receptor (Homo sapiens) (P04150 whole entry, looked up, the tested form may be a part): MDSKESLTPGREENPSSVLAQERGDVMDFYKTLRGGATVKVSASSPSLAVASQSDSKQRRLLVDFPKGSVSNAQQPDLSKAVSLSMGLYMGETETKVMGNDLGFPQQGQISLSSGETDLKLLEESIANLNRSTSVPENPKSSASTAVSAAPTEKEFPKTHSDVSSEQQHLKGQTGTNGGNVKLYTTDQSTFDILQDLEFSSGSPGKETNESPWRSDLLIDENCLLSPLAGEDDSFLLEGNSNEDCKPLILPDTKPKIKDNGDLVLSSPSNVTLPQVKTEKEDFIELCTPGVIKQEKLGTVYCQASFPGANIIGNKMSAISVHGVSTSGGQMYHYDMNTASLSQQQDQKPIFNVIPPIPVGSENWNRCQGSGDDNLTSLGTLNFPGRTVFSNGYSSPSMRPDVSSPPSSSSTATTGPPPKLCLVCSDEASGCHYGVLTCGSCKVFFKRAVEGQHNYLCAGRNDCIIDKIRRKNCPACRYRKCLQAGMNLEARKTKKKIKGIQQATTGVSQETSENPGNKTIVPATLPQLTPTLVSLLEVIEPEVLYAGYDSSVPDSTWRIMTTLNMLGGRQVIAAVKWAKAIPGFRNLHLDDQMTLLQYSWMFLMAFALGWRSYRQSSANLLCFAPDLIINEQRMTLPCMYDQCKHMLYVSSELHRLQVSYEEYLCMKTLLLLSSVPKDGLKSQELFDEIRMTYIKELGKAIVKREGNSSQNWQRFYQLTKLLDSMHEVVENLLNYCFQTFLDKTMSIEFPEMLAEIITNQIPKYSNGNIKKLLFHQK
How it was run: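 CHO-K1 cells stably expressing nuclear-localized β-gal enzyme acceptor and GR fused C-terminally to the enzyme donor fragment; ligand-driven nuclear translocation restores β-gal by complementation. Compounds titrated up to 46 uM final, 2 h at 37 °C; luminescence read.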

[6] = biological target: Mitogen-activated protein kinase 10 (Mus musculus) (UniProt Q61831); assay: JNK3 AlphaScreen Assay (AID 530; active = well fitted curve in either direction with a large enough effect, not every such curve was filed as active;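 also: kinase came from lysate of stimulated human HepG2 cells; signal reports phosphorylation of biotinylated GST-cJun 1-79 at Ser73 with 10 µM ATP; % is scaled to controls: 0 for no effect and ±100 for the full control effect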); conditions: JNK3 lysate, c-Jun phosphorylation; series mostly up to 57.1 µM
How it was run: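 Phosphorylation of biotinylated GST-cJun(1-79) at Ser73 is measured by AlphaScreen proximity luminescence. Enzyme is JNK3 in HepG2 lysates activated with interleukin-1beta and tumor necrosis factor alpha; ATP is 10 uM final.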

[7] = biological target: 3',5'-cyclic-AMP phosphodiesterase 4B (Homo sapiens) (UniProt Q07343); assay: qHTS Assay for Inhibitors of PDE-IV (AID 607; active = well fitted activation curve with a large enough effect in the main read-out, with a control signal flat, not every such curve was filed as active; also: % of control where 0% means no effect); conditions: HEK293 ACTOne CNG channel cells, membrane potential fluorescence; series mostly up to 22.9 µM
Chain of 3',5'-cyclic-AMP phosphodiesterase 4B (Homo sapiens) (Q07343 whole entry, looked up): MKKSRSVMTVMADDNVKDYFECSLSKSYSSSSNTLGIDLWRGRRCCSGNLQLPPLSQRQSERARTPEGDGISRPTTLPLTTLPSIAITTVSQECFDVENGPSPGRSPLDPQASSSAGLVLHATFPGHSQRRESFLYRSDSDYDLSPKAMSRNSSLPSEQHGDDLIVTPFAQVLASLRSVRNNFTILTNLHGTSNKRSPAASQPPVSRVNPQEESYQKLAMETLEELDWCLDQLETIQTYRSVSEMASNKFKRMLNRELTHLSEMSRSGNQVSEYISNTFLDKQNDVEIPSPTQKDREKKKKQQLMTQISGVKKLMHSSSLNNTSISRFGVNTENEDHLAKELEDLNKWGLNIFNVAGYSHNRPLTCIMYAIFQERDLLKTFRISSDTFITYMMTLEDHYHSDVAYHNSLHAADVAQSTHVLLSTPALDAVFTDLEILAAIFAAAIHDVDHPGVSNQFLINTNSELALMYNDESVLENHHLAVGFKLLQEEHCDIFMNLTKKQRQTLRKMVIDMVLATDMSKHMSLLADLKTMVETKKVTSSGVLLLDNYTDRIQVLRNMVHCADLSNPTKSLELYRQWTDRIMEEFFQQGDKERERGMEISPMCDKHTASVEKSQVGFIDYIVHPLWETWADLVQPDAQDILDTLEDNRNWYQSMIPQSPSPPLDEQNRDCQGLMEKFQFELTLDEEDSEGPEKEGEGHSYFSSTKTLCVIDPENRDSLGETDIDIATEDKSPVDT
How it was run: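 The readout is membrane depolarisation from a cAMP-sensing CNG channel, detected with a potential dye at ex 535/em 590. Cells were HEK293-derived (endogenous PDE-IV) at 1000 cells/well, titrated up to 22.9 uM final.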

[8] = qHTS Assay for Lipid Storage Modulators (AID 1519; calls by dose curve); conditions: Drosophila S3 cells, BODIPY lipid droplet/cell ratio, laser cytometry, cells loaded with oleic acid; for activity change, negative = inhibition: at 57.5 µM (top of the series)
How it was run: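 Cells seeded at 5,000 per well were treated with compounds over a concentration series and loaded with oleic acid (400 uM, as added). Lipid droplet fluorescence (488 nm excitation, 500-530 nm channel) was read by laser-scanning cytometry and normalized to 20 uM Triacsin C.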

[9] = Primary qHTS for small molecule stabilizers of the endoplasmic reticulum resident proteome: Secreted ER Calcium Modulated Protein (SERCaMP) assay (AID 1508630); conditions: SH-SY5Y GLuc-SERCaMP (Gaussia luciferase released on ER calcium loss) secretion, thapsigargin, luminescence; series mostly up to 38.4 µM; also: % is scaled to controls: 0 for no effect and ±100 for the full control effect
How it was run: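 The SH-SY5Y reporter protocol was run at 3 concentrations up to 38.3 uM (primary) or 11 concentrations (follow-up): 16 h compound, 100 nM thapsigargin for 4 h, then extracellular luciferase luminescence.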

[10] = biological target: Cytochrome P450 2C9 (Homo sapiens) (UniProt P11712); assay: qHTS Assay for Inhibitors and Substrates of Cytochrome P450 2C9 (AID 883); conditions: recombinant CYP2C9, luciferin-H luminescence, 60 min; series mostly up to 57.1 µM; also: potency is read from the fitted curve at half-maximal effect; nearly all actives have a fitted effect of over 60% in size
Chain of Cytochrome P450 2C9 (Homo sapiens) (P11712 whole entry, looked up): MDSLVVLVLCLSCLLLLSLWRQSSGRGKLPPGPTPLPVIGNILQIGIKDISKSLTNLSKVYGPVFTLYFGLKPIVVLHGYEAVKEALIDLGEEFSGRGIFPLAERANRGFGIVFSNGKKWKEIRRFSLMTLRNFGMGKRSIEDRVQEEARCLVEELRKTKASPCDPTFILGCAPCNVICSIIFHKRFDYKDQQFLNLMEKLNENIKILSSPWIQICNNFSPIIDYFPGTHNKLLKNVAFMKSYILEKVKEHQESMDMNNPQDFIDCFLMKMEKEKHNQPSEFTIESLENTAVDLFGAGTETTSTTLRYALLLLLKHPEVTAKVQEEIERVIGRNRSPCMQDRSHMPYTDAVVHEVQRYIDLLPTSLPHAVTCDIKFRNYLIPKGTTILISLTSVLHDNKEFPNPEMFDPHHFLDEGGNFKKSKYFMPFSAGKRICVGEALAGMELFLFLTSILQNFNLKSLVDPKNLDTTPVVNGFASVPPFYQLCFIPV
How it was run: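 CYP2C9 deoxyluciferin hydroxylation, 37C, 60 min with NADPH regeneration; 10nM enzyme, 100uM Luciferin-H (KM). Glo detection reagent stopped reaction; luminescence normalized to sulphaphenazole (57uM) full inhibition.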

[11] = biological target: Cytochrome P450 3A4 (Homo sapiens) (UniProt P08684); assay: qHTS Assay for Inhibitors and Substrates of Cytochrome P450 3A4 (AID 884); conditions: recombinant CYP3A4, Luciferin-PPXE luminescence; series mostly up to 57.1 µM; also: nearly all actives have a fitted effect of over 50% in size; also: potency is read from the fitted curve at half-maximal effect
Chain of Cytochrome P450 3A4 (Homo sapiens) (P08684 whole entry, looked up): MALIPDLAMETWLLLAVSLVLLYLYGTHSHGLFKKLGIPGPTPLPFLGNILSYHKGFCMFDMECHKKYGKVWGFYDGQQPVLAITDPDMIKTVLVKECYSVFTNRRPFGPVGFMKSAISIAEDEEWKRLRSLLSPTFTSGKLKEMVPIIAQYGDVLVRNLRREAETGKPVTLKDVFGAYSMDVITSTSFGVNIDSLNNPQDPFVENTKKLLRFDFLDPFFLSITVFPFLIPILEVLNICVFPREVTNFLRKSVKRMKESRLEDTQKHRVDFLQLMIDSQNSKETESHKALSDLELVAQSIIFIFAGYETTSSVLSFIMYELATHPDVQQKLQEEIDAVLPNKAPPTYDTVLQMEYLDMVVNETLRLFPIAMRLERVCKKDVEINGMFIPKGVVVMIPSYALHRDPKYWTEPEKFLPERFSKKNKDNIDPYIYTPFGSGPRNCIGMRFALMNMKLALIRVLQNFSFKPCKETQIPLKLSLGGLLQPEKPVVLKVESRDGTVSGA
How it was run: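 Luminescent readout of luciferin produced by CYP3A4 (20 nM) dealkylation of Luciferin-PPXE, 25 uM (its KM). NADPH-driven reaction ran 60 min at RT after 10 min compound preincubation; data scaled to 57 uM ketoconazole as 100% inhibition.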

[12] = biological target: Cytochrome P450 3A4 (Homo sapiens) (UniProt P08684); assay: qHTS Assay for Activators of Cytochrome P450 3A4 (AID 885); conditions: recombinant CYP3A4, Luciferin-PPXE luminescence, 60 min; series mostly up to 57.1 µM; also: nearly all actives have a fitted effect of over 65% in size
How it was run: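 Activators are scored by enhanced luminescence from CYP3A4 conversion of luciferin-PPXE (25uM, equal to KM) to luciferin, after 60 min at RT with an NADPH-regenerating system.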

[13] = biological target: Cytochrome P450 2D6 (Homo sapiens) (UniProt P10635); assay: qHTS Assay for Inhibitors and Substrates of Cytochrome P450 2D6 (AID 891); conditions: recombinant CYP2D6, luciferin-ME EGE luminescence; series mostly up to 57.1 µM; also: potency is read from the fitted curve at half-maximal effect; nearly all actives have a fitted effect of over 60% in size
Chain of Cytochrome P450 2D6 (Homo sapiens) (P10635 whole entry, looked up): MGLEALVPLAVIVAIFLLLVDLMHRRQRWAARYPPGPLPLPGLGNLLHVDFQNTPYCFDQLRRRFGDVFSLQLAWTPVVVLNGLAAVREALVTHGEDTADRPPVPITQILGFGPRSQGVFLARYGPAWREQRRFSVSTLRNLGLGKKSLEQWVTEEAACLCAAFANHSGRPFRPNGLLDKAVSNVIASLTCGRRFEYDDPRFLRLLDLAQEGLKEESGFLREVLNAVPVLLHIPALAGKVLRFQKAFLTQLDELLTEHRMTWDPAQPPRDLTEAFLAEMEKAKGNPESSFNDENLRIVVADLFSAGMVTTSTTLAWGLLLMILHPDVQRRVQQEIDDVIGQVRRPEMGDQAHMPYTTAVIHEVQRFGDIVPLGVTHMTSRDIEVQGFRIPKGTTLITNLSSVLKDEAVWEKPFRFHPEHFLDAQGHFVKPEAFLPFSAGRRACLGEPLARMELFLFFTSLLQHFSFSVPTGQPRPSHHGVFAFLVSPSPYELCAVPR
How it was run: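 Luminescent read-out of luciferin formed by 5 nM human CYP2D6 demethylating 30 uM Luciferin-ME EGE (Km level) over 60 min at room temperature after NADPH regeneration addition. Data normalized to full inhibition by 1.43 uM quinidine.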

[14] = qHTS Assay for Identification of Small Molecule Agonists for Hypoxia Response Element Signaling Pathway (AID 914; active = well fitted activation curve with a large enough effect in the signal ratio, with a control signal flat, not every such curve was filed as active; the % refers to the signal ratio; also: % of control where 0% means no effect); conditions: ME-180 (cervical carcinoma) HRE-bla reporter, beta-lactamase ratio, CoCl2, 17 h; activation: stronger effect = higher value
How it was run: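 Reporter activity (beta-lactamase, CCF4 460nm/530nm ratio) in HRE-bla ME-180 cells is recorded after 17 h compound exposure with EC50 CoCl2 at 37 degrees Celsius. AC50 values come from titration data.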

[15] = biological target: Glucocorticoid receptor (Homo sapiens) (UniProt P04150); assay: GR-GFP Redistribution (AID 450;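 active = compounds whose dose series gives a full or clear partial fitted curve of increased nuclear translocation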; also: potency is read from the fitted curve at half-maximal effect); conditions: U2OS GR-GFP nuclear translocation, laser cytometry, 2 h
[16] = biological target: Cytochrome P450 2C19 (Homo sapiens) (UniProt P33261); assay: qHTS Assay for Inhibitors and Substrates of Cytochrome P450 2C19 (AID 899); conditions: recombinant CYP2C19, luciferin-H EGE luminescence; series mostly up to 57.1 µM; also: potency is read from the fitted curve at half-maximal effect; nearly all actives have a fitted effect of over 60% in size
How it was run: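 In 50mM KPO4, the reaction held 5nM enzyme and KM-level (10uM) Luciferin-H EGE; it ran 60 min at 37C after NADPH regeneration and a 10 min compound preincubation. Luminescence values were scaled to 57uM ketoconazole as complete inhibition.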

[17] = Confirmation and Secondary Assay for Modulators of Hemoglobin Beta Chain Splicing at IVS2 654 locus (AID 910); conditions: HeLa EGFP-654 splicing reporter, GFP fluorescence, 48 h; series mostly up to 38.3 µM;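 also: per-well total GFP intensity by laser scanning cytometry after 2-day treatment; % of control where 0% means no effect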
How it was run: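 HeLa cells stably carrying EGFP interrupted by mutant beta-globin IVS2-654 intron (CMV-driven) were treated with compound for 2 days at 37C; corrected splicing was scored as total peak GFP intensity per well (488 nm excitation, 500-520 nm emission).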

[18] = Confirmation and Secondary Assay for Modulators of Hemoglobin Beta Chain Splicing at IVS2 705 locus (AID 930); conditions: HeLa EGFP-705 splicing reporter, GFP fluorescence, 48 h; series mostly up to 38.3 µM;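 also: HeLa cells stably expressing the EGFP-705 splicing reporter; GFP fluorescence per well restored by corrected splicing of the IVS2-705 intron in EGFP; % of control where 0% means no effect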
How it was run: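 Stable HeLa line with EGFP disrupted by mutant beta-globin intron 2 (705). Overnight attachment, then 2 days of compound at 37C, 5% CO2. Signal: peak GFP intensity summed over objects 5-250 µm.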

[19] = biological target: Ubiquitin carboxyl-terminal hydrolase 1 (Homo sapiens) (UniProt O94782); assay: Inhibitors of USP1/UAF1: Pilot qHTS (AID 504865); conditions: purified USP1/UAF1, Ub-rhodamine cleavage fluorescence; series mostly up to 54.9 µM;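 also: rhodamine fluorescence freed from ubiquitin-rhodamine substrate followed over time; top concentration of the series differs between compounds; % is scaled to controls: 0 for no effect and ±100 for the full control effect; nearly all actives have a fitted effect of over 35% in size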
Chain of Ubiquitin carboxyl-terminal hydrolase 1 (Homo sapiens) (O94782 whole entry, looked up): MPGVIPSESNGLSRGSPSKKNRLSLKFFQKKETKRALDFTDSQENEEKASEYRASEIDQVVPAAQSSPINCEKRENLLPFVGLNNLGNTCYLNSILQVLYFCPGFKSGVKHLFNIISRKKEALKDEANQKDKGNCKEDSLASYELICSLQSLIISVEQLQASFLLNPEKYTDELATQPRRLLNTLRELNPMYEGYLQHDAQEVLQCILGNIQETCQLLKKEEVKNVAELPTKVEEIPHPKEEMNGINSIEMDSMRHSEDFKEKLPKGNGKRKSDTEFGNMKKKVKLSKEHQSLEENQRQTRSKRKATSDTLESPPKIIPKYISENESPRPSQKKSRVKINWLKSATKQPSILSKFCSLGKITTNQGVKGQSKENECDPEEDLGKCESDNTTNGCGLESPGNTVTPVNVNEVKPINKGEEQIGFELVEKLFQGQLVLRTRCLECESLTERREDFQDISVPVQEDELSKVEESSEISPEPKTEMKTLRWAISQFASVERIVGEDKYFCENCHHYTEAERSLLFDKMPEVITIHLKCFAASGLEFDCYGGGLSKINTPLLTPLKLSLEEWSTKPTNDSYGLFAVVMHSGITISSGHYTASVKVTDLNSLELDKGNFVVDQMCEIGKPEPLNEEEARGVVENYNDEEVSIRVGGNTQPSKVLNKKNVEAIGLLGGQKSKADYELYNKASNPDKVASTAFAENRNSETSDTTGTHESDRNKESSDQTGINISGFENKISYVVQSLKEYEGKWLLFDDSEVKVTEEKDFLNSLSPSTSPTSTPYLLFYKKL
How it was run: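 USP1/UAF1 complex at 1 nM preincubated 15 min at room temperature with compound, then Ub-Rho substrate added at 150 nM final. Fluorescence (480/540 nm) read kinetically in 50 mM HEPES pH 7.8, 0.5 mM EDTA, 1 mM TCEP, 0.1 mg/ml BSA, 0.01% Tween-20.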

[20] = measured here: cell count channel max response
[21] = measured here: lipid channel max response

CS(=O)(=O)N1CCC2(CCN(c3ccncc3)CC2)CC1
active: Potency [3] 12.6 µM
inactive: Potency [1] > 11.4 µM | activity change, negative = inhibition [2] -13.1% | activity, negative = inhibition [4] 0.543% | Potency [5] > 46 µM | Potency [6] | Potency [7] | activity change, negative = inhibition [8] 3.83% | outcome [9]
7.45%: max response [8, 20]
13.6%: max response [8, 21]

O=C(c1ccncc1)N1CCC2(CCCN(Cc3ccncc3)C2)CC1
inactive: Potency [1] > 11.4 µM | activity change, negative = inhibition [2] -5.21% | activity, negative = inhibition [4] 4.83% | Potency [5] > 46 µM | Potency [6] | Potency [7] | Potency [12] | activation [14] 2.4% | activity change, negative = inhibition [8] 2.08% | outcome [9]
8.27%: max response [8, 21]
active: Potency [3] 6.31 µM | Potency [10] 5.01 µM | Potency [11] 5.01 µM | Potency [13] 6.31 µM
1.67%: max response [8, 20]

CN(C)c1ccc(-c2cncnc2NCc2ccccc2)cc1
16.1%: max response [8, 21]
-3.1%: max response [8, 20]
active: Potency [3] 1 µM | Potency [16] 0.398 µM
inactive: Potency [1] > 11.4 µM | activity change, negative = inhibition [2] -0.796% | activity, negative = inhibition [4] -2.24% | Potency [15] > 46 µM | Potency [5] > 46 µM | Potency [11] | Potency [17] | outcome [18] | activity change, negative = inhibition [8] 9.86% | outcome [9]

CC(C)CN1CCC2(CC1)CCN(S(=O)(=O)c1ccccc1)CC2
3.86%: max response [8, 21]
inactive: Potency [1] > 11.4 µM | activity change, negative = inhibition [2] -4.17% | Potency [3] | activity, negative = inhibition [4] -1.58% | Potency [5] > 46 µM | Potency [6] | Potency [7] | activity change, negative = inhibition [8] 2.93% | outcome [9]
-0.0585%: max response [8, 20]

CN(C)Cc1ccccc1-c1cc(-n2ccnc2)ncn1
14.2%: max response [8, 21]
active: Potency [3] 5.01 µM | Potency [13] 2.51 µM
inactive: Potency [1] > 11.4 µM | activity change, negative = inhibition [2] -2.52% | activity, negative = inhibition [4] 1.39% | Potency [15] > 46 µM | Potency [5] > 46 µM | Potency [6] | Potency [7] | Potency [12] | Potency [17] | outcome [18] | activity change, negative = inhibition [8] 11.3% | Potency [19] | outcome [9]
4.13%: max response [8, 20]

Cc1cnc(CNc2ncnc3ccc(-c4cccc(C#N)c4)cc23)cn1
8.37%: max response [8, 21]
active: Potency [3] 0.398 µM | Potency [11] 3.16 µM
inactive: Potency [1] > 11.4 µM | activity change, negative = inhibition [2] -21.7% | activity, negative = inhibition [4] -7.7% | Potency [15] > 46 µM | Potency [5] > 46 µM | Potency [6] | Potency [7] | Potency [12] | Potency [17] | outcome [18] | activity change, negative = inhibition [8] 11.4% | Potency [19] | outcome [9]
-3.07%: max response [8, 20]
